Several values for one entry are separate records, joined by “and”; a condition that tells them apart may be missing. Equal values may be shown once. Records with an inconclusive call do not appear. Entries that show only a call come without a potency. A structure can be active in one record and inactive in another. Activity calls are given as the source filed them. Unless noted, the call rests on the fitted dose curve; in most records, active means well fitted cell-killing curve with a large enough effect in the repeat runs (not every such curve was filed as active); inconclusive means weak or mixed curves, or effect the other way; inactive means no such curve, though single readings can be large or run the other way.
Test system: not listed separately
Assay: qHTS assay to identify small molecule antagonists of the constitutive androstane receptor (CAR) signaling pathway - cell viability counter screen (AID 1224837; active means well fitted curve in the direction sought with a large enough effect in the repeat runs; an effect the other way counts as inactive or inconclusive; further: nearly all actives have a fitted effect of over 45% in size)
Conditions: HepG2-CYP2B6-hCAR viability, CellTiter-Fluor, 23 h, co-treated with 50 nM CITCO; series mostly up to 92.4 µM
Procedure, shortened: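 HepG2 cells stably carrying hCAR and CYP2B6-2.2kb reporter, stimulated with 50 nM CITCO and compounds at 15 concentrations for 23 h at 37 C. Viability measured by CellTiter-Fluor fluorescence.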

| SMILES | Potency |
| --- | --- |
| O=P(Oc1ccccc1)(Oc1ccccc1)Oc1ccccc1 | inactive |
| CCc1cccc(CC)c1N(COC)C(=O)CCl | inactive |
| C[C@]12CCC(=O)C[C@@H]1CC[C@@H]1[C@@H]2CC[C@]2(C)[C@@H](O)CC[C@@H]12 | inactive |
| c1cc(OCC2CO2)ccc1Cc1ccc(OCC2CO2)cc1 (stereo not drawn) | inactive |
| N[C@@H](Cc1ccc(N(CCCl)CCCl)cc1)C(=O)O | inactive |

Biological target: Nuclear receptor subfamily 1 group I member 3 (Homo sapiens) (UniProt Q14994)
Sequence (Q14994 whole entry, looked up): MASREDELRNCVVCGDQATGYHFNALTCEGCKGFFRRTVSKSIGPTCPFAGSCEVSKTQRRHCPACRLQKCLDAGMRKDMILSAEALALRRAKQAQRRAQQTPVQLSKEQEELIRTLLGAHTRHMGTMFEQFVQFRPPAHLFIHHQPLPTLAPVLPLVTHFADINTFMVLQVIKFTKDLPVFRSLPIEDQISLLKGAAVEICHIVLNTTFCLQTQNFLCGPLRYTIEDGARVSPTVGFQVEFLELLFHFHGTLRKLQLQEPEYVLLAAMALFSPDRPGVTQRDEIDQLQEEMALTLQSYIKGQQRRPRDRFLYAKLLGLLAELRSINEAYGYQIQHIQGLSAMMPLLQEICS
Assay: qHTS assay to identify small molecule antagonists of the constitutive androstane receptor (CAR) signaling pathway (AID 1224838; active means well fitted curve in the direction sought with a large enough effect in the repeat runs; an effect the other way counts as inactive or inconclusive; further: nearly all actives have a fitted effect of over 40% in size; further: potency means the concentration at half of the fitted maximal effect)
Conditions: HepG2-CYP2B6-hCAR luciferase, CITCO-stimulated, 24 h; series mostly up to 92.4 µM
Procedure, shortened: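 HepG2 cells stably carrying hCAR and a CYP2B6-2.2kb luciferase reporter, seeded 4 hrs before compound (15 concentrations). Stimulated with 50 nM CITCO for 24 hr at 37 C. ONE-Glo luminescence read after 30 min at room temperature.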

| SMILES | Potency |
| --- | --- |
| C#CCOS(=O)OC1CCCCC1Oc1ccc(C(C)(C)C)cc1 (stereo not drawn) | inactive |
| Clc1nc(Cl)nc(Cl)n1 | inactive |
| CCOC(=S)S | 24.3 µM (active) and 36.6 µM (active) |
| Cc1ccc2c(c1N)C(=O)c1ccccc1C2=O | inactive |
| CCOCN(C(=O)CCl)c1c(C)cccc1CC | inactive |
| O=P(Oc1ccccc1)(Oc1ccccc1)Oc1ccccc1 | inactive |
| CCC(C)c1cc([N+](=O)[O-])cc([N+](=O)[O-])c1O (stereo not drawn) | inactive |
| CN(C)c1ccc(C(=O)c2ccc(N(C)C)cc2)cc1 | inactive |
| c1cc(OCC2CO2)ccc1Cc1ccc(OCC2CO2)cc1 (stereo not drawn) | inactive |
| Oc1cc(Cl)ccc1Oc1ccc(Cl)cc1Cl | 55.8 µM (active) and inactive |

Biological target: Nuclear receptor subfamily 1 group I member 3 (Homo sapiens) (UniProt Q14994)
Assay: qHTS assay to identify small molecule agonists of the constitutive androstane receptor (CAR) signaling pathway (AID 1224839; active means well fitted curve in the direction sought with a large enough effect in the repeat runs; an effect the other way counts as inactive or inconclusive; further: nearly all actives have a fitted effect of over 15% in size; further: potency means the concentration at half of the fitted maximal effect)
Conditions: HepG2 hCAR CYP2B6-luciferase, agonist mode, 24 h; series mostly up to 92.4 µM
Procedure, shortened: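 Cells were plated and incubated 4 hrs, then dosed with compounds at 15 concentrations. PK11195 was added to 0.75 uM final. After 24 hrs at 37 C, luciferase luminescence was measured.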

| SMILES | Potency |
| --- | --- |
| Clc1nc(Cl)nc(Cl)n1 | inactive |
| CCOC(=S)S | inactive |
| COP(=S)(OC)Oc1ccc([N+](=O)[O-])cc1 | inactive |
| CCOCN(C(=O)CCl)c1c(C)cccc1CC | 18.3 µM (active) and 15.4 µM (active) |
| CCC(C)c1cc([N+](=O)[O-])cc([N+](=O)[O-])c1O (stereo not drawn) | inactive |
| Cc1ccc(N)c(N)c1 | 27.4 µM (active) and 24.3 µM (active) |
| O=C(NC(=O)c1c(F)cccc1F)Nc1ccc(Cl)cc1 | inactive and 1.22 µM (active) |
| Oc1cc(Cl)ccc1Oc1ccc(Cl)cc1Cl | inactive |

Test system: not listed separately
Assay: qHTS assay to identify small molecule antagonists of the estrogen related receptor signaling pathway with the pleiotropic PPARgamma coactivator (PGC) from Tox21 10K library - cell viability counter screen (AID 1224840); further: nearly all actives have a fitted effect of over 40% in size; further: potency means the concentration at half of the fitted maximal effect
Conditions: PGC/ERR reporter cells viability, CellTiter-Fluor, 17.5 h; series mostly up to 92.4 µM
Procedure, shortened: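 PGC/ERR cells (2,000/well) plated 6 h, then compound-treated for 17.5 h at 37 C. Viability measured by CellTiter-Fluor fluorescence after 30 min at 37 C, multiplexed with the pathway assay.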

| SMILES | Potency |
| --- | --- |
| CCCCCc1cc(O)cc(O)c1 | inactive and 48.6 µM (active) |
| CC(C)=CC1C(C(=O)OCc2coc(Cc3ccccc3)c2)C1(C)C (stereo not drawn) | inactive |
| C#CCOS(=O)OC1CCCCC1Oc1ccc(C(C)(C)C)cc1 (stereo not drawn) | inactive |
| CC(O)CCO (stereo not drawn) | inactive |
| NC(=S)Nc1ccccc1 | inactive |
| C1=Cc2cccc3cccc1c23 | inactive |
| Clc1nc(Cl)nc(Cl)n1 | inactive |
| COc1ccc(C(CN(C)C)C2(O)CCCCC2)cc1 (stereo not drawn) | inactive |
| CCCCN(CC)c1c([N+](=O)[O-])cc(C(F)(F)F)cc1[N+](=O)[O-] | inactive |
| S=C1NCCN1 | inactive |
| Cc1ccc2c(c1N)C(=O)c1ccccc1C2=O | inactive |
| CC(C)(C)c1ccccc1O | inactive |
| O=C(Nc1ccc(Br)cc1)c1cc(Br)cc(Br)c1O | inactive and 21.1 µM (active) |
| CCOCN(C(=O)CCl)c1c(C)cccc1CC | inactive |
| O=P(Oc1ccccc1)(Oc1ccccc1)Oc1ccccc1 | inactive |
| c1ccc(NNc2ccccc2)cc1 | inactive |
| CCc1cccc(CC)c1N(COC)C(=O)CCl | inactive |
| ClC1C(Cl)C(Cl)C(Cl)C(Cl)C1Cl (stereo not drawn) | inactive |

| SMILES | Potency |
| --- | --- |
| CCC(C)c1cc([N+](=O)[O-])cc([N+](=O)[O-])c1O (stereo not drawn) | inactive and 17.2 µM (active) |
| O=C(O)CC[N+](=O)[O-] | inactive |
| CC(C)c1ccc(CO)cc1 | inactive |
| CCN(CC)C(=O)/C(Cl)=C(\C)OP(=O)(OC)OC | inactive |
| O=[N+]([O-])c1c(Cl)c(Cl)c(Cl)c(Cl)c1Cl | inactive |
| C[C@]12CCC(=O)C[C@@H]1CC[C@@H]1[C@@H]2CC[C@]2(C)[C@@H](O)CC[C@@H]12 | inactive |
| c1ccc(P(c2ccccc2)c2ccccc2)cc1 | inactive |
| CN(C)c1ccc(C(=O)c2ccc(N(C)C)cc2)cc1 | inactive |
| c1cc(OCC2CO2)ccc1Cc1ccc(OCC2CO2)cc1 (stereo not drawn) | inactive |
| Cc1ccc(N)c(N)c1 | inactive |
| O=C(CCl)c1ccccc1 | inactive |
| COc1ccc(C=O)cc1 | inactive |
| O=C(NC(=O)c1c(F)cccc1F)Nc1ccc(Cl)cc1 | inactive |
| CCCCC(CC)COC(=O)Cl (stereo not drawn) | inactive |
| Oc1cc(Cl)ccc1Oc1ccc(Cl)cc1Cl | 24.9 µM (active) |
| CC(C)NC(C)C | inactive |
| N[C@@H](Cc1ccc(N(CCCl)CCCl)cc1)C(=O)O | inactive |
